Experiment [1] in a line: High-throughput drug toxicity screening in the BPDCN cell line Gen2.2 (AID 1224824; call rule not given here;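 note: cells exposed to compounds for 48 h before reading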). The note with it: Gen2.2 BPDCN cells; at 45.8 µM (top of the series) unless noted. The essentials: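 CellTiter-Glo luminescence read after 48 h compound exposure at 37 C defines viability; percent activity set with DMSO as 100% and bortezomib (9.2 uM final) as 0%. 500 exponentially growing cells per well, RPMI plus 10% FBS.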

Experiment [2] is described as follows: High-throughput drug toxicity screening in the BPDCN cell line Cal-1 (AID 1224825; call rule not given here). The note with it: Cal-1 BPDCN cell viability, qHTS; at 45.8 µM (top of the series) unless noted. The essentials:
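Exponentially growing Cal-1 cells, 500 per well in phenol red-free RPMI with 10% FBS, were exposed to compounds for 48 h at 37 °C, 5% CO2. Viability was read by CellTiter-Glo luminescence and normalised to DMSO (100%) and 9.2 uM bortezomib (0%).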
Background: In qHTS, concentration-response curves come from the screen itself.

Experiment [3] is described as follows: qHTS assay for measurement of the activity of small molecule inhibitors on Zika virus induced Caspase-3 activity in human iPSC derived neural progenitor cells (hNPCs) (AID 1224857). Note: nearly all actives have a fitted effect of over 65% in size. Note: potency is the fitted concentration of half-maximal effect. The essentials: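 hNPCs seeded 350 cells/well, cultured 16–20 h; compounds added 1 h before ZIKV (2 FFU/cell), 37 C 6 h. Caspase-Glo 3/7 luminescence after 30 min RT; % inhibition from induction scaled to uninfected (0%) and infected (100%) wells.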

Experiment [4] is described as follows: qHTS assay for measurement of the activity of small molecule inhibitors on Zika virus induced Caspase-3 activity in human astrocytoma cells (AID 1224859). Note: potency is the fitted concentration of half-maximal effect. The essentials: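 Luminescence read-out (Caspase-Glo 3/7, 30 min RT) of caspase activity in SNB-19 cells infected 6 h with ZIKV, 2 FFU/cell, after 1 h compound pretreatment; % inhibition from induction normalised to uninfected (0%) and infected (100%) wells.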

Experiment [5] in a line: qHTS Screen of the MIPE 4.0 Collection Against Ewings Sarcoma (RDES) (AID 1259252). Note: nearly all actives have a fitted effect of over 35% in size. Note: potency is the fitted concentration of half-maximal effect. The essentials: (§1)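 Here, cells in 5% FBS RPMI were exposed for two days (48 h) to compound dilutions added four hours after plating. ATP-based CellTiter-Glo luminescence measured viability, normalized to vehicle and no-cell blanks.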
Experiment [6] in a line: qHTS Screen of the MIPE 4.0 Collection Against Ewings Sarcoma (EW8) (AID 1259255).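 For viability: 100% = DMSO-treated cells and 0% = medium-only wells without cells.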 Note: nearly all actives have a fitted effect of over 35% in size. Note: potency is the fitted concentration of half-maximal effect. The essentials:
as §1

The nature of experiment [7]: qHTS Screen of the MIPE 4.0 Collection Against Ewings Sarcoma (TC32) (AID 1259256). Note: nearly all actives have a fitted effect of over 45% in size. Note: potency is the fitted concentration of half-maximal effect. In a few lines: as §1
The nature of experiment [8]: P-glycoprotein substrates identified in KB-8-5-11 adenocarcinoma cell line, qHTS therapeutic library screen (AID 1346987). Note: nearly all actives have a fitted effect of over 65% in size. Note: potency is the fitted concentration of half-maximal effect. In a few lines: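 P-gp-mediated resistance screen: KB-8-5-11 cells treated 72 h with compounds in dose-response. CellTiter-Glo viability.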
Experiment [9] can be described thus: qHTS Screen of the MIPE 4.0 Collection Against Ewings Sarcoma (TC71) (AID 1259253). Note: nearly all actives have a fitted effect of over 40% in size. Note: potency is the fitted concentration of half-maximal effect. The essentials: as §1
Experiment [10] in a line: P-glycoprotein substrates identified in KB-3-1 adenocarcinoma cell line, qHTS therapeutic library screen (AID 1346986).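 Note: potency is the fitted concentration of half-maximal effect; potency is for cytotoxicity meaning loss of cell viability; nearly all actives have a fitted effect of over 60% in size.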 In a few lines: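 KB-3-1 parental cells and P-gp-overexpressing KB-8-5-11 (colchicine omitted during assay) plated at 500 cells/well, dosed in dose-response, incubated 72 h at 37 degree C. CellTiter-Glo luminescence read; KB-8-5-11 also tested with tariquidar.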

“And” between values parts separate entries of the source, which are not always exact repeats. Equal values may be shown once. Records with an inconclusive call do not appear. The source made the active and inactive calls. Unless noted, calls come from the whole dose curve; as a rule, active = well fitted curve in the direction sought with a large enough effect; inconclusive = small, poorly fitted or top-dose-only effect, or another doubt; inactive = no such curve, though single readings can be large; an effect the other way counts as inactive or inconclusive.

`O=C(C=CC=Cc1ccc2c(c1)OCO2)N1CCCCC1`: the cell viability, % of control (lower = more cytotoxic) in experiment [1] stood at 122%. For the same molecule, the viability (% of control) in [2] amounted to 101%. Moreover, the results for the Potency in experiment [3] and in experiment [4] were 14.8 µM (active) and 10.5 µM (active), respectively. Further, the Potency entry in [5], in experiment [6], in experiment [7] and in experiment [8] was “inactive” each time.
On to `C[C@@H](Cc1cc2c(c(C(N)=O)c1)N(CCCO)CC2)NCCOc1ccccc1OCC(F)(F)F`, for which the cell viability, % of control (lower = more cytotoxic) in experiment [1] came out at 183%. Also, in experiment [2], the viability (% of control) came to 97.3%. The Potency entry in experiment [3], in experiment [5], in experiment [9], in experiment [6], in experiment [7] and in experiment [8] was “inactive” throughout.
With `COc1cccc2c1C(=O)c1c(O)c3c(c(O)c1C2=O)C[C@@](O)(C(=O)CO)C[C@@H]3O[C@H]1C[C@H](N)[C@H](OC2CCCCO2)[C@H](C)O1` (stereo partly specified), the cell viability, % of control (lower = more cytotoxic) in experiment [1] was 5.53%. Also, the viability (% of control) in experiment [2] is 1.87%. For the same molecule, the Potency entry in experiment [3] and in [4] was “inactive” in each case. Besides, the Potency in experiment [5] was 1.18 µM (active); in experiment [6], 166 nM (active); in experiment [7], 3.7 nM (active); in experiment [8], 5.26 µM (active).
As for `CC(C)n1cnc2c(NCCc3ccc(O)cc3)nc(-c3csc4ccccc34)nc21`, the cell viability, % of control (lower = more cytotoxic) in experiment [1] amounted to 11.4%. In addition, the viability (% of control) in experiment [2] worked out at 2.43%. The Potency entry in experiment [3] is “inactive”. Further, the Potency was 2.35 µM (active) in experiment [5]; 4180 nM (active) in experiment [9]; 13200 nM (active) in experiment [6]; 4180 nM (active) in [7]; 20.9 µM (active) and 20.6 µM (active) in experiment [8].
With `C=CC(=O)N1CCc2ccc(-n3c(=O)ccc4cnc5ccc(-c6cnn(C)c6)cc5c43)cc21`, the cell viability, % of control (lower = more cytotoxic) in experiment [1] came to 1.99%. Besides, in [2], the viability (% of control) was 2.44%. Moreover, the Potency entry in experiment [3] is “inactive”. Further, the Potency in experiment [5] is 6.62 µM (active); in experiment [9], 3320 nM (active); in experiment [6] it was 3320 nM (active); in experiment [7], 3320 nM (active); in experiment [10], 3.99 µM (active).
With `Cn1cc(C[C@@H](N)C(=O)O)c2ccccc21`, in experiment [1], the cell viability, % of control (lower = more cytotoxic) amounted to 152% [at 23.2 µM]. Further, the viability (% of control) in [2] was found to be 126% [at 23.2 µM]. Moreover, the Potency result in experiment [3], in experiment [5], in experiment [9], in [6], in experiment [7] and in experiment [8] was “inactive” each time.
Consider `COc1cc(OC)c(C=CS(=O)(=O)Cc2ccc(OC)c(NCC(=O)O)c2)c(OC)c1`, for which the cell viability, % of control (lower = more cytotoxic) in [1] is 5.33%. Further, the viability (% of control) in experiment [2] came out at 8.09%. Moreover, the Potency entry in experiment [3] was “inactive”. For the same molecule, the Potency was 0.0935 µM (active) in [5]; 187 nM (active) in experiment [9]; 235 nM (active) in experiment [6]; 52.6 nM (active) in experiment [7]; 0.264 µM (active) in [8].
Turning to `CC(C)(N)c1ccc(-c2nc3ccccc3nc2-c2ccccc2)cc1`, the cell viability, % of control (lower = more cytotoxic) in [1] came out at 8.3%. Moreover, the viability (% of control) in [2] amounted to 4.03%. The Potency result in experiment [3] and in experiment [4] was “inactive” each time. The Potency in [5] is 26.4 µM (active); in experiment [6] it was 20900 nM (active); in [7] it was 23500 nM (active); in [8], 418 nM (active) and 23.1 µM (active).
`N#CC(=C(O)c1ccc(Cl)cc1Cl)c1nc2cc(Cl)ccc2c(=O)[nH]1`: the cell viability, % of control (lower = more cytotoxic) in experiment [1] stood at 34.3%. For the same molecule, in experiment [2], the viability (% of control) is 95.9%. In addition, the Potency result in experiment [3], in experiment [5], in experiment [9], in [6], in experiment [7] and in experiment [8] was “inactive” each time.
As to `N[C@H]1CN(c2c(F)cc3c(=O)c(C(=O)O)cn(C4C[C@@H]4F)c3c2Cl)CC12CC2` (stereo partly specified), the cell viability, % of control (lower = more cytotoxic) in [1] came to 92.2%. Besides, the viability (% of control) in experiment [2] was determined as 92.9%. The Potency result in experiment [3], in experiment [5], in [9], in experiment [6] and in [8] was “inactive” each time. For the same molecule, the Potency in experiment [7] was 3.3 nM (active).
As to `Nc1nc(=O)n([C@H]2C[C@H](O)[C@@H](CO)O2)cc1F`, the cell viability, % of control (lower = more cytotoxic) in experiment [1] turned out to be 190%. In [2], the viability (% of control) came to 35.3%. Besides, the Potency result in experiment [3] was “inactive”. Moreover, the Potency in [5] is 0.0469 µM (active); in experiment [9], 93.5 nM (active); in experiment [6] it was 66.2 nM (active); in experiment [7] it was 29.6 nM (active); in experiment [8], 4.18 µM (active).
With `COc1ccc2c(c1OC)C(=O)OC2[C@H]1c2c(cc3c(c2OC)OCO3)CCN1C` (stereo partly specified), the cell viability, % of control (lower = more cytotoxic) in [1] worked out at 24.5%. The viability (% of control) in experiment [2] is 8.98%. Besides, the Potency entry in experiment [3] and in experiment [7] was “inactive” each time. Also, the Potency in experiment [5] is 0.0935 µM (active); in [9], 235 nM (active); in experiment [6], 52.6 nM (active); in experiment [8] it was 1.87 µM (active).

Values taken from PubChem BioAssay (NCATS).
